The supplement of paper PMC10981050
Where “and” joins values, the source holds several entries; their conditions need not be identical. Equal values may be shown once. Where a name gives a salt, the structure may show the parent alone.

Columns and labels:
Test in all cases: cell viability relative to vehicle control; higher = less cytotoxic
Conditions in all cases: 10 µM
[1] = system: K562
Summary of the method: (§1)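 Each screen used CRISPR-edited mutant and wild-type clones from four leukaemia lines. Compounds were acoustically dispensed at a single 10 µM dose, and CellTiter-Glo luminescence was read after 48 h with the supernatant first removed. Viability was analysed in Genedata Screener and given as percent of the on-plate vehicle control.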

[2] = system: MARIMO
Summary of the method: as §1

[3] = system: MOLM14
Summary of the method: as §1

[4] = system: OCI-AML2
Summary of the method: as §1

Row | SMILES | cell viability ([1]; SRSF2 genotype: SRSF2 P95H/wt) | cell viability ([1]; SRSF2 genotype: SRSF2 wt/wt) [%] | cell viability ([2]; SRSF2 genotype: SRSF2 P95H/wt) [%] | cell viability ([2]; SRSF2 genotype: SRSF2 wt/wt) [%] | cell viability ([3]; SRSF2 genotype: SRSF2 P95H/wt) [%] | cell viability ([3]; SRSF2 genotype: SRSF2 wt/wt) [%] | cell viability ([4]; SRSF2 genotype: P95H/wt) [%] | cell viability ([4]; SRSF2 genotype: wt/wt) [%]
1 | CNc1nc(Nc2cnn(C3CCN(C4COC4)CC3F)c2Cl)ncc1C(F)(F)F (stereo not given) | 89.6% and 89% | 91.7 | 76.2 | 80.1 | 38.2 | 36.4 | 46.3 | 47.6
2 | CN1CCc2cc(Nc3ncc(C4CC4)c(NCCCNC(=O)C4CCC4)n3)ccc2C1 | 34.8% and 33.1% | 55.2 | 3.21 | 1.31 | 0.63 | 0.39 | 1.22 | 4.15
3 | COc1cn(-c2ccc(-n3cccn3)cc2F)nc(-c2ccnn2-c2ccccc2)c1=O | 103% and 105% | 99.9 | 97.5 | 113 | 107 | 107 | 106 | 117
4 | Cc1cc(C)c(/C=C2\C(=O)Nc3ccccc32)[nH]1 [Semaxanib (SU5416)] | 102% and 103% | 105 | 88.3 | 97.4 | 20 | 19.8 | 28.1 | 39.9
5 | CC(=O)OCC1=C(C(=O)O)N2C(=O)C(NC(=O)CSC(=NC(C)C)NC(C)C)C2SC1 (stereo not given) [Cefathiamidine] | 103% and 98.2% | 103 | 103 | 110 | 96.1 | 104 | 102 | 113
6 | C=C[C@]1(C)C[C@@H](OC(=O)CSC(C)(C)CNC(=O)[C@H](N)C(C)C)[C@]2(C)[C@H](C)CC[C@]3(CCC(=O)[C@H]32)[C@@H](C)[C@@H]1O [Valnemulin HCl] | 83.2% and 84.6% | 75.3 | 74 | 74.9 | 80.8 | 80 | 60.7 | 65.5
7 | c1cc(-c2cnn3cc(-c4ccc(N5CCNCC5)cc4)cnc23)c2cccnc2c1 | 0.29% and 0.31% | 0.27 | 0.3 | 0.3 | 0.26 | 0.32 | 0.24 | 0.25
8 | O=C(O)c1ccc2c(c1)C(=O)c1ccccc1C2=O [Anthraquinone-2-carboxylic Acid] | 100% and 101% | 92.5 | 98 | 92 | 102 | 98.5 | 96.3 | 94.9
9 | CC(C)(C)c1cc(C(C)(C)C)c(NC(=O)c2c[nH]c3ccccc3c2=O)cc1O [Ivacaftor (VX-770)] | 79.4% and 75.5% | 76.1 | 101 | 111 | 85.7 | 87.5 | 91.7 | 86
10 | Cc1c(CN2CCC(Nc3ncnc4sc(CC(F)(F)F)cc34)CC2)ccc2[nH]c(C#N)cc12 | 3.04% and 4.05% | 17.5 | 42.9 | 41.7 | 4.02 | 3.33 | 0.4 | 9.25
11 | CCC[C@@H]1C[C@@H](C(=O)N[C@@H]([C@H]2O[C@H](SC)[C@H](O)[C@@H](O)[C@H]2O)[C@H](C)Cl)N(C)C1 [Clindamycin HCl] | 91.2% and 108% | 102 | 94.1 | 99.9 | 96.5 | 108 | 83.9 | 85.3
12 | Cc1cc(C(=O)Nc2nc3cccc(Cl)c3n2[C@@H]2CCCCN(C(=O)/C=C/CN(C)C)C2)ccn1 [Nazartinib (EGF816, NVS-816)] | 74.5% and 75.6% | 69.3 | 27.6 | 35.6 | 53 | 48.9 | 44.4 | 56.7
13 | COc1ccc(CCC(=O)N(c2nccc3ccccc23)[C@@H]2CCCNC2)cc1 | 91.8% and 90.5% | 85.2 | 79 | 93.4 | 80.5 | 85.3 | 91 | 91.2
14 | O=c1c(-c2ccc(O)cc2)coc2cc(O[C@@H]3O[C@H](CO)[C@@H](O)[C@H](O)[C@H]3O)ccc12 [Daidzin] | 94.3% and 101% | 96.3 | 91.7 | 104 | 98 | 104 | 93.5 | 98.4
15 | C=C1CCC[C@]2(C)C=C3OC(=O)C(C)=C3C[C@@H]12 [Atractylenolide I] | 102% and 110% | 106 | 97.2 | 102 | 103 | 103 | 116 | 91.6
16 | O=C(O)CCCc1ccccc1 [Sodium Phenylbutyrate] | 110% and 98.8% | 105 | 100 | 109 | 96.9 | 102 | 94.8 | 100
17 | COc1ccc(C[C@@H]2c3cc(OC)c(OC)cc3CC[N@+]2(C)CCC(=O)OCCCCCOC(=O)CC[N@@+]2(C)CCc3cc(OC)c(OC)cc3[C@H]2Cc2ccc(OC)c(OC)c2)cc1OC [Cisatracurium besylate (Nimbex)] | 93.3% and 95.8% | 92.4 | 79 | 94 | 70.7 | 93 | 99.5 | 111
18 | CO[C@H]1/C=C\C=C(/C)C(=O)NC2=CC(=O)C(NCCN(C)C)=C(C[C@@H](C)C[C@H](OC)[C@H](O)[C@@H](C)/C=C(\C)[C@@H]1OC(N)=O)C2=O [17-DMAG HCl (Alvespimycin)] | 14% and 15.5% | 24 | 28.1 | 22.5 | 0.45 | 0.4 | 3.25 | 12
19 | O=C(/C=C/c1cncc(F)c1)c1c(-c2ccccc2)c2cc(Cl)ccc2[nH]c1=O | 6.82% and 5.38% | 2.2 | 3.3 | 0.38 | 0.08 | 0.04 | 0.13 | 0.16
20 | C[C@H]1Oc2cc(cnc2N)-c2c(nn(C)c2C#N)CN(C)C(=O)c2ccc(F)cc21 | 102% and 95.5% | 99.1 | 91.1 | 91 | 119 | 106 | 94.9 | 104
21 | C=C1C[C@@]23CC[C@H]4[C@@](C)(CCC[C@@]4(C)C(=O)O[C@@H]4O[C@H](CO)[C@@H](O)[C@H](O)[C@H]4O)[C@@H]2CC[C@]1(O[C@@H]1O[C@H](CO)[C@@H](O)[C@H](O[C@@H]2O[C@H](CO)[C@@H](O)[C@H](O)[C@H]2O)[C@H]1O[C@@H]1O[C@H](CO)[C@@H](O)[C@H](O)[C@H]1O)C3 [Rebaudioside A] | 95.1% and 100% | 102 | 98.8 | 106 | 105 | 102 | 104 | 105
22 | NC[C@H](O)c1ccc(O)c(O)c1 [Noradrenaline bitartrate monohydrate (Levoph] | 86.5% and 94.4% | 98.2 | 92.6 | 94.3 | 85.7 | 93.7 | 96.7 | 103
23 | N=C(N)NC(=N)NCCc1ccccc1 [Phenformin hydrochloride] | 84.6% and 93.3% | 91.7 | 93.2 | 98.2 | 101 | 94.9 | 86 | 89.3

Row | SMILES | cell viability ([1]; SRSF2 genotype: SRSF2 P95H/wt) | cell viability ([1]; SRSF2 genotype: SRSF2 wt/wt) [%] | cell viability ([2]; SRSF2 genotype: SRSF2 P95H/wt) [%] | cell viability ([2]; SRSF2 genotype: SRSF2 wt/wt) [%] | cell viability ([3]; SRSF2 genotype: SRSF2 P95H/wt) [%] | cell viability ([3]; SRSF2 genotype: SRSF2 wt/wt) [%] | cell viability ([4]; SRSF2 genotype: P95H/wt) [%] | cell viability ([4]; SRSF2 genotype: wt/wt) [%]
24 | CCC(C)(C)c1ccc(CC(C)CN2C[C@@H](C)O[C@@H](C)C2)cc1 (stereo not given in full) [Amorolfine Hydrochloride] | 79.9% and 81.9% | 99.7 | 66.2 | 71.5 | 81.8 | 81.4 | 49.3 | 71.5
25 | C[C@@H]1CC(=O)NN=C1c1ccc(NN=C(C#N)C#N)cc1 [Levosimendan] | 92.4% and 105% | 99.4 | 68.9 | 86 | 94.7 | 81.7 | 69.8 | 67.1
26 | COc1cccc(Nc2c(C(N)=O)cnc3c(C)cc(S(=O)(=O)c4cccc(C(=O)N(C)C)c4)cc23)c1 | 109% and 106% | 108 | 93.5 | 101 | 108 | 103 | 111 | 98.2
27 | O=c1c2ccccc2nc2n1CCc1c-2[nH]c2ccccc12 [Rutaecarpine (Rutecarpine)] | 103% | 103 | 98.5 | 106 | 101 | 103 | 95.5 | 104
28 | O=c1cc(-c2ccc(OC3OC(CO)C(O)C(O)C3O)cc2)oc2c(C3OC(CO)C(O)C(O)C3O)c(O)cc(O)c12 (stereo not given) [4'-O-Glucosylvitexin] | 97% and 102% | 101 | 97.3 | 91.7 | 99.6 | 99 | 97.4 | 96.8
29 | CC(C)[C@H](N)C(=O)OCCOCn1cnc2c(=O)nc(N)[nH]c21 [Valaciclovir HCl] | 100% and 99% | 102 | 101 | 111 | 101 | 101 | 98.7 | 112
30 | O=C1c2c(O)cc(O)cc2O[C@H](c2cc(O)c(O)c(O)c2)[C@H]1O [Dihydromyricetin (Ampeloptin)] | 111% and 107% | 114 | 112 | 110 | 110 | 107 | 112 | 107
31 | COC(=O)C1=C(C)NC(C)=C(C(=O)OC2CCCN(Cc3ccccc3)C2)C1c1cccc([N+](=O)[O-])c1 (stereo not given) [Benidipine hydrochloride] | 77.9% and 79.1% | 71.8 | 76.6 | 84.7 | 86.3 | 79.2 | 81.5 | 85.9
32 | O=C1C(c2c(O)[nH]c3ccccc23)=Nc2ccccc21 [Indirubin] | 92.2% and 98.7% | 87.3 | 92.3 | 87.8 | 87.5 | 87.9 | 91.8 | 92.9
33 | O=C(O)CCc1c[nH]c2ccccc12 [3-Indolepropionic acid] | 92.7% and 95.1% | 102 | 98.8 | 96.4 | 97.8 | 96.9 | 103 | 98.3
34 | CNC(=O)[C@H](Cc1c[nH]c2ccccc12)NC(=O)[C@@H](CC(=O)NO)CC(C)C [Ilomastat (GM6001, Galardin)] | 101% and 105% | 95.8 | 95.7 | 97.5 | 88.2 | 97.8 | 113 | 112
35 | COc1ccc(CC(=O)Nc2nc3c(s2)CCc2ccccc2-3)cc1OC | 70.4% and 68.1% | 68.3 | 45.1 | 26.8 | 65.1 | 76.5 | 27.9 | 34.9
36 | N[C@@]1(C(=O)O)CS(=O)(=O)[C@H]2[C@H](C(=O)O)[C@H]21 | 104% and 109% | 115 | 107 | 105 | 109 | 113 | 113 | 98.1
37 | Cn1c(=O)c(Oc2ccc(F)cc2F)cc2cnc(NC(CCO)CCO)nc21 | 91.7% and 92.6% | 90.4 | 98.9 | 97.2 | 92.2 | 99.8 | 96.2 | 92.2
38 | CN1CCC(CNc2ccc3ncc(-c4cccc(OC(F)(F)F)c4)n3n2)CC1 [SGI-1776 free base] | 1.35% and 1.49% | 2.08 | 0.84 | 2.75 | 0.45 | 0.48 | 0.42 | 0.66
39 | O=C(O)c1ccccc1-c1c2cc(Br)c(=O)c(Br)c-2oc2c(Br)c(O)c(Br)cc12 [Eosin Y Disodium] | 97.2% and 95.8% | 90.1 | 96 | 92.8 | 85.3 | 93.6 | 91.7 | 93.4
40 | CCCCCC1=C(C)CCC1=O [Dihydrojasmone] | 105% | 108 | 101 | 106 | 107 | 105 | 106 | 115
41 | Fc1ccc(C(c2ccc(F)cc2)N2CCN(C/C=C/c3ccccc3)CC2)cc1 [Flunarizine 2HCl] | 67.8% and 82.2% | 72.8 | 50.4 | 37.9 | 46.8 | 60.7 | 28.7 | 26.7
42 | Nc1cc(C(Cl)=C(Cl)Cl)c(S(N)(=O)=O)cc1S(N)(=O)=O [Clorsulon] | 92.3% and 94.2% | 99.7 | 103 | 107 | 104 | 99.8 | 99.9 | 112
43 | O=C(O)c1ccc(-n2nc(-c3ccccc3O)nc2-c2ccccc2O)cc1 [Deferasirox (Exjade)] | 93.5% and 95.5% | 76.4 | 60.3 | 74 | 83.5 | 60 | 58.3 | 67.8
44 | C[C@@H]1COC(Nc2ccc3ncnc(Nc4ccc(OCc5nccs5)c(Cl)c4)c3c2)=N1 [Varlitinib] | 86.5% and 83.2% | 88.1 | 89.2 | 109 | 91.7 | 96.3 | 87 | 88.2
45 | COc1cc2c(NC3CCN(C(C)C)CC3)nc(C3CCCCC3)nc2cc1OCCCN1CCCC1 | 5.7% and 1.99% | 3.43 | 1.5 | 1.11 | 0.34 | 0.42 | 0.27 | 0.2
